Most compounds without a hit are left out; they make up all but 6.2% or so of the library.
KB-V1 MDR tox: KB-V1 MDR subline cytotoxicity; KB-V1 MDR cells viability, CellTiter-Glo, 72 h; Potency, µM (titrated, usually from 46.1 µM), hits mostly cytotoxic; 400,000 tested, 3.4% active; AID 1347076; also: % is scaled to controls: 0 for no effect and ±100 for the full control effect; nearly all actives have a fitted effect of over 60% in size
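qHTS viability screen in drug-selected KB-V1 MDR cells: 72 h compound treatment at 37 degrees C, ATP luminescence end point.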
KB-3-1 tox: kills parental KB-3-1 adenocarcinoma cells; 400,000 tested, 1.4% active; Potency, µM (titrated, usually from 46.1 µM), most hits filed as cytotoxic; KB-3-1 viability, CellTiter-Glo ATP luminescence, 72 h; AID 1347075; also: % is scaled to controls: 0 for no effect and ±100 for the full control effect; nearly all actives have a fitted effect of over 60% in size
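KB-3-1 cells, DMEM (no phenol red) + 10% FBS; compound by pin transfer, 72 h, 37 °C. Readout: CellTiter-Glo luminescence after 10 min. Data normalized, curve-fitted.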
HT1080NT lethal: kills 2HG-producing HT-1080-NT fibrosarcoma cells; HT-1080-NT fibrosarcoma viability, CellTiter-Glo ATP luminescence, 48 h; Potency, µM (series often up to 46.1 µM), inactives show at the highest dose activity, negative = less viability, most hits filed as cytotoxic; 360,000 tested, 1.6% active; AID 686970;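 also: NT is the 2HG producing partner of a matched IDH1 knockdown line; 0% = DMSO-treated cells and -100% = media-only wells without cells; nearly all actives have a fitted effect of over 55% in size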
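750 cells/well, RPMI + 5% FBS; 2 h settle, compound pin-transfer, 48 h at 37 degrees C. CellTiter-Glo 10 min RT, luminescence. Normalized to DMSO and media-only wells.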
HT1080 IDH1KD tx: toxicity to HT-1080 IDH1 knockdown cells (counter line). HT-1080 IDH1 knockdown viability, ATP luminescence, 48 h. 360,000 tested, 2% active. Potency, µM (titrated, usually from 46.1 µM), inactives show top-dose activity, negative = toxicity, actives largely listed as cytotoxic;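 also: 0% = DMSO wells and -100% = cell-free medium wells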
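Knockdown cells (IDH1KD HT-1080) received compounds 2 h after plating at 750 cells/well and were kept 48 h at 37 °C in 5% FBS RPMI. A CellTiter-Glo luminescence read gave % activity for curve fitting.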
ATXN viability: cell viability loss in ATXN counter-screen. Potency, µM (highest dose often 56.7 µM), hits mostly cytotoxic. 400,000 tested, 0.49% active. S2 cells (HEK-293 line with an ATXN2-luciferase reporter) viability, CellTiter-Fluor protease fluorescence, 24 h. AID 651635; also: nearly all actives have a fitted effect of over 40% in size
ATXN2 expr inh: inhibitors of ATXN2 expression; Potency, µM (doses to about 57 µM), for inactives: at the highest dose activity change, negative = inhibition, actives largely listed as inhibitors; 360,000 tested, 0.72% active; HEK-293 ATXN2-luciferase reporter, luminescence, 24 h; also: % is scaled to controls: 0 for no effect and ±100 for the full control effect; nearly all actives have a fitted effect of over 55% in size
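qHTS (up to 57 uM final) was run with 24 h compound exposure of reporter cells at 37 °C. Each well was multiplexed: SteadyGlo luminescence measured ATXN2-luciferase expression after a fluorogenic Gly-Phe-AFC viability readout (25 uM final).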
Starred values were filed as active, the others as inactive; i = inactive; ? = inconclusive; · = no result given; ! = not active in a repeat; [ ] = dose if it differs, or a comment. Calls follow the shape of the dose curve; as a rule, active = well fitted curve in the direction sought with a large enough effect; inconclusive = small, poorly fitted or top-dose-only effect, or another doubt; inactive = no such curve, though single readings can be large; an effect the other way counts as inactive or inconclusive. Potency is read from the fitted curve at half-maximal effect.

SMILES | KB-V1 MDR tox | KB-3-1 tox | HT1080NT lethal | HT1080 IDH1KD tx | ATXN viability | ATXN2 expr inh
CN(C)c1cc[n+](CC(=O)Nc2ccc([N+](=O)[O-])cc2Cl)cc1 | ? | ? | -20.5% | -27.5% | i | 14.9%
Cc1ccccc1C(=O)Nc1ccc2nc3n(c(=O)c2c1)CCC3 | ? | 6.51µM* | 11.7% | 13.0% | i | 4.3%
CCN(CC)C1=N/C(=C\c2ccc(OC)cc2)C(=O)N1c1ccccc1 | 8.2µM* | i | -9.9% | -13.0% | i | 4.5%
O=C(NC12CC3CC(CC(C3)C1)C2)N1CCN(c2nc(-c3ccccc3)cs2)CC1 | i | i | -1.5% | 0.5% | ? | ?
Fc1ccc(C2CC(c3cccs3)=NN2C(=S)Nc2ccccc2)cc1 (stereo unspecified) | 20.6µM* | i | 6.9% | -3.5% | i | -3.9%
O=C(Nc1ccc(-c2nc3ccccc3[nH]2)cc1)c1ccc(C(F)(F)F)cc1 | i | i | · | · | · | ·
CC1(C(=O)Nc2ccc(Cl)c(C(F)(F)F)c2)Cc2c(-c3ccc(C(N)=O)cc3)ccnc2O1 (stereo unspecified) | ? | ? | 16.4µM* | 16.4µM* | ? | -25.8%
CC(C)c1ccccc1NC(=O)Nc1nc(C(N)Cc2ccc(C(F)(F)F)cc2)cs1 (stereo unspecified) | ? | ? | 5.8µM* | ? | · | ?
O=C(NNC(=O)c1ccncc1)Nc1cccc(C(F)(F)F)c1 | i | i | -0.9% | 3.4% | i | -14.0%
Cc1c(NC(=O)CSc2nc(-c3ccco3)cc(C(F)(F)F)n2)c(=O)n(-c2ccccc2)n1C | i | i | 12.1% | 18.6% | i | 0.4%
CC1CCC2(CC1)NC(=O)N(CC(=O)c1ccc(CNC(=O)C(C)(C)C)s1)C2=O (stereo unspecified) | i | i | -0.5% | 1.1% | i | 33.7%
Cc1ccc(NS(=O)(=O)c2ccc(Cl)c(C(=O)Nc3ccccc3-c3nc4ccccc4[nH]3)c2)cc1C | 7.31µM* | ? | 6.51µM* | 8.2µM* | ? | ?
COc1cc(CNn2nnnc2N)ccc1OCc1c(Cl)cccc1Cl | 14.6µM* | 16.4µM* | -20.9% | -17.1% | i | -4.0%
CN(C)c1ccc(/C=C2/C[N+](C)(C)C/C(=C/c3ccc(N(C)C)cc3)C2=O)cc1 | i | 16.4µM* | ? | 16.4µM* | 13.4µM* | -12.2%
Cc1c(N/N=C(\C#N)C(=O)c2ccc(Cl)cc2)c(=O)n(-c2ccccc2)n1C | i | 3.26µM* | ? | 2.59µM* | ? | 7.94µM*
Cc1nn(C)cc1CN1CCOc2ccc(CN3CCC(Oc4cccnc4)CC3)cc2C1 | · | · | · | · | i | ·
Cc1ccc(NC(=O)c2cccc(S(=O)(=O)N3CCN(c4ccc(F)cc4)CC3)c2)nc1 | ? | 16.4µM* | ? | ? | i | -19.0%
COc1ccc(C(=O)Nc2ccc(N(C)Cc3ccccc3)c(C(=O)O)c2)cc1 | i | i | · | · | i | 7.6%
OC(c1cccnc1)c1ccc2c(c1)CN(Cc1ccc(-c3ccccc3Cl)o1)CCO2 (stereo unspecified) | · | · | · | · | i | ·
Cc1ccc(NC(=O)CN2C=NS(=O)(=O)c3ccccc32)cc1 | i | i | · | · | i | 1.4%
CCC(C)Nc1nc(N)c([N+](=O)[O-])c(Nc2cc(OC)ccc2OC)n1 (stereo unspecified) | ? | i | ? | ? | ? | ?
O=C(NCC1CCCO1)C(c1cccs1)N(Cc1ccccc1Cl)C(=O)c1ccc(-c2ccccc2)[nH]1 (stereo unspecified) | 4.11µM* | i | -18.8% | ? | i | -22.0%
Cc1c(C(N)=O)c(N)c(C(=O)c2ccccc2)n1-c1ccccc1 | 20.6µM* | i | 2.5% | 9.0% | i | 4.6%
O=C(NC1CCCC1)C(c1ccncc1)N(CC1CCCO1)C(=O)Cn1nnc(-c2cccs2)n1 (stereo unspecified) | 23.1µM* | ? | 15.7% | 3.9% | i | -1.2%
CC1=NN(c2nc(C)cc(C)n2)C(=O)C1CCC(C)C (stereo unspecified) | i | i | 7.94µM* | 10µM* | i | 0.0%
SMILES | KB-V1 MDR tox | KB-3-1 tox | HT1080NT lethal | HT1080 IDH1KD tx | ATXN viability | ATXN2 expr inh
O=C(Nc1c(C(=O)N2CCN(c3ccc(F)cc3)CC2)oc2ccccc12)c1c(F)cccc1F | i | i | · | · | i | -7.3%
O=C(CCN1C(=O)/C(=C/c2ccccc2)SC1=S)Nc1ccccn1 | i | i | -4.6% | -6.0% | i | -12.4%
Brc1ccc(CSc2nnc(-c3ccccn3)n2Cc2ccco2)cc1 | 7.31µM* | i | ? | 11.2µM* | i | -16.4%
Cc1cc(C)c(C(N)=O)c(SCC(=O)c2cc(C)n(-c3cc(C)on3)c2C)n1 | ? | i | -2.3% | -4.7% | i | -23.1%
CN1CCN(c2ccc(NC(=O)c3ccc([N+](=O)[O-])o3)cc2Cl)CC1 | ? | ? | 5.8µM* | 11.6µM* | 20µM* | -27.5%
CCOc1ccc2nc(SCC(=O)N3c4ccccc4Sc4ccccc43)sc2c1 | i | i | 8.4% | 9.0% | i | 12.1%
CNC(=O)c1ccc(N2C(=S)N(c3cnc(C#N)c(C(F)(F)F)c3)C(=O)C23CCC3)cc1F | · | · | · | · | · | 13.7µM*
Cn1nnc2c[n+](CC(=O)c3ccc(Cl)cc3)cc(Br)c21 | i | ? | ? | ? | i | -22.8%
O=C(c1ccc(Cn2c(=S)[nH]c3ccc(Br)cc3c2=O)cc1)N1CCN(C2CCCCC2)CC1 | 18.4µM* | ? | 0.2% | 4.8% | i | -19.6%
CC(=O)Nc1ccc(NC(=O)C(C)OC(=O)CCc2c[nH]c3ccccc23)cc1 (stereo unspecified) | i | i | 0.2% | 11.1% | i | 1.4%
Cc1nc2cc(NC(=O)[C@@H]3C[C@@H](Sc4ccccn4)CN3Cc3ccccc3F)ccc2s1 | · | · | · | · | i | ·
CN(C(=O)CCl)C1CCCc2ccccc21 (stereo unspecified) | ? | 5.8µM* | ? | ? | ? | ?
CCc1ccc(C2NC(=S)NC3=C2C(=O)N(c2ccccc2OC)C(c2ccc(CC)cc2)N3)cc1 (stereo unspecified) | ? | i | 1.2% | -3.5% | ? | ?
CC(C)(C)c1ccc(C(=O)Nc2ccc(CC(=O)O)cc2)o1 | i | i | 9.3% | 5.3% | i | 0.398µM*
Cc1ccc(-c2cnc3c(Cl)c(C)nn3c2)cc1 | 11.6µM* | ? | -7.5% | -26.1% | i | ?
O=C(c1cc2ccccc2o1)N(Cc1ccco1)Cc1cccs1 | i | i | -1.1% | -0.2% | ? | 7.0%
O=c1[nH]c(CN2CCN(c3ccccc3)CC2)nc2scc(-c3ccccc3)c12 | 9.2µM* | ? | -4.8% | -1.2% | i | 50.9%
O=C(NCCc1nc2ccccc2n1CCOc1ccc2ccccc2c1)C1CCCCC1 | i | i | · | · | · | ·
O=c1[nH]ncc(N/N=C\c2cccs2)c1Cl | 3.26µM* | ? | -4.1% | -10.5% | i | 11.7%

High-throughput results from PubChem BioAssay.
